STAT3 inh: reduces IL-6 driven STAT3 reporter signal. inhibition, % at 5.5 µM. 0.89% of 190,000 active. U3A cells, IL-6 STAT3-luciferase reporter, luminescence; host cell line lacks STAT1;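 active means inhibition above the mean inhibition across all screened compounds plus 3 SD, cut at about 44% in these data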
TRAIL sens C8: caspase-8 TRAIL sensitization; NB7+C8 cells + TRAIL, ATPlite viability luminescence; 1% of 360,000 active; AID 624354; inhibition (viability loss, TRAIL sensitization), % at 10 µM;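 active means compounds causing at least 50% loss of cell viability in the single-dose screen, relative to plate controls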
Platelet DG rel: modulates dense granule release in human platelets; human platelet-rich plasma, SFLLRN dense granule ATP release, luminescence; inhibition, %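 (compounds screened at 7.5 µM in platelet-rich plasma)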; 0.22% of 300,000 active;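 active means mean replicate score, as percent of positive control, at or above 50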
PPC-1+TRAIL kill: kills PPC-1 cancer cells in the presence of TRAIL; 0.41% of 220,000 active; AID 1443; cell killing (% activity), % at 4 µM or 5 µM; PPC-1 cells + TRAIL, ATPLite viability luminescence;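 active means cell killing above 50% in the first pass at 4 µM, then a duplicate retest at 5 µM averaging 50% or more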
STAT1 inh: reduces IFN-gamma driven STAT1 reporter signal | NIH 3T3 STAT1-luciferase reporter, luminescence | inhibition, % at 5.5 µM | 0.35% of 200,000 active;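 active means inhibition above a set limit, the mean inhibition across all tested compounds plus 3 SD, cut at about 34% in these data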
Hits are given with their value. The list is not random: actives were taken first. Their share in the collection is about 1.6%.

Results for CSCCNC(=O)C1(C)CCN1C(=O)CCc1ccccc1 (centres undefined) ?
TRAIL sens C8: inactive

Results for COc1ccc(N2CCN(S(=O)(=O)c3c(C)nc4sccn4c3=O)CC2)cc1 ?
TRAIL sens C8: inactive; Platelet DG rel: 94.8

Results for CCCCNC(=O)C1(C)CCCCN1C(=O)c1ccc(C#N)cc1 (centres undefined) ?
TRAIL sens C8: inactive

How did Cc1nc2nc(-c3ccc(F)cc3)cn2nc1C do in these assays?
TRAIL sens C8: inactive

Results for Cc1nn(-c2ccccc2)c(Cl)c1CN(C(=O)CCl)c1ccc(Cl)cc1 ?
STAT3 inh: inactive; TRAIL sens C8: 97; Platelet DG rel: inactive; PPC-1+TRAIL kill: inactive; STAT1 inh: inactive

What do the screens show for `CCc1ccc(C(=O)Nc2ccc(OC)c(S(=O)(=O)N3CCOCC3)c2)cc1`?
STAT3 inh: inactive; TRAIL sens C8: inactive; Platelet DG rel: inactive; PPC-1+TRAIL kill: inactive; STAT1 inh: inactive

Results for O=C(COc1ccc(Cl)cc1)NCCNc1ccc([N+](=O)[O-])cc1 ?
TRAIL sens C8: inactive; Platelet DG rel: inactive

Results for CC(C)c1ccc(/C=N/Nc2ccc(C(=O)O)cc2)cc1 ?
STAT3 inh: 83.7; TRAIL sens C8: inactive; Platelet DG rel: inactive; PPC-1+TRAIL kill: inactive; STAT1 inh: 64.6

What do the screens show for `COc1cccc(C(=O)Oc2c(CN3CCOCC3)cc(Cl)c3cccnc23)c1`?
STAT3 inh: inactive; TRAIL sens C8: 46; Platelet DG rel: inactive; PPC-1+TRAIL kill: inactive; STAT1 inh: inactive

What do the screens show for `CC(C)C1C(=O)N(Cc2cn(CCC3OCCO3)nn2)CCS(=O)(=O)N1Cc1ccc(-c2ccc(F)cc2Cl)cc1` (centres undefined)?
TRAIL sens C8: inactive

Results for Cc1ccnc(NC(=O)Nc2cccc(F)c2)n1 ?
STAT3 inh: inactive; TRAIL sens C8: inactive; Platelet DG rel: inactive; PPC-1+TRAIL kill: inactive; STAT1 inh: inactive

Results for Cc1ccc(NC(=O)CSc2nnc(-c3ccncc3)o2)cc1 ?
STAT3 inh: inactive; TRAIL sens C8: inactive; Platelet DG rel: inactive; PPC-1+TRAIL kill: inactive; STAT1 inh: inactive

What do the screens show for `c1ccc(-c2nc3ccccc3[nH]2)cc1`?
TRAIL sens C8: inactive; Platelet DG rel: inactive

How did COc1ccc2oc(-c3ccccc3)cc(=O)c2c1 do in these assays?
TRAIL sens C8: 72

How did O=C(NC(=S)N1CCN(c2ccc(C(F)(F)F)cc2[N+](=O)[O-])CC1)c1cccs1 do in these assays?
STAT3 inh: inactive; TRAIL sens C8: 51; Platelet DG rel: inactive; PPC-1+TRAIL kill: inactive; STAT1 inh: inactive

Results for Cc1ccc(OCC(=O)NC(=S)Nc2ccccn2)c(Br)c1 ?
TRAIL sens C8: 84; Platelet DG rel: inactive

How did CCOC(=O)c1sc(NC(=O)c2ccccc2)cc1C do in these assays?
STAT3 inh: inactive; TRAIL sens C8: 50; Platelet DG rel: inactive; PPC-1+TRAIL kill: inactive; STAT1 inh: inactive

How did O=C(CN(c1cccc(C(F)(F)F)c1)S(=O)(=O)c1ccc(Cl)c([N+](=O)[O-])c1)NCc1ccc(F)cc1 do in these assays?
STAT3 inh: inactive; TRAIL sens C8: inactive; Platelet DG rel: inactive; PPC-1+TRAIL kill: 63; STAT1 inh: inactive

Results for Cc1cc(C)n(-c2nc(Nc3ccccc3)nc(-n3nc(C)cc3C)n2)n1 ?
STAT3 inh: inactive; TRAIL sens C8: inactive; Platelet DG rel: inactive; PPC-1+TRAIL kill: inactive; STAT1 inh: inactive

What do the screens show for `COc1ccc(Oc2c(Cl)cnn(-c3ccc(Cl)c(Cl)c3)c2=O)cc1`?
STAT3 inh: inactive; TRAIL sens C8: 89; Platelet DG rel: inactive; PPC-1+TRAIL kill: inactive; STAT1 inh: inactive

Results for Cc1ccc(Cl)cc1N1CCN(S(=O)(=O)c2ccc3c(c2)OCCO3)CC1 ?
STAT3 inh: inactive; TRAIL sens C8: inactive; Platelet DG rel: inactive; PPC-1+TRAIL kill: inactive; STAT1 inh: inactive

What do the screens show for `COc1ccc(NC(=O)Nc2nc(C(N)C3CCCCC3)cs2)cc1` (centres undefined)?
TRAIL sens C8: inactive

Results for O=C(Nc1cccnc1)c1cc(-c2ccc(Cl)c(Cl)c2)on1 ?
TRAIL sens C8: inactive; Platelet DG rel: 55

What do the screens show for `COc1ccc(CO/N=C/c2c(C)[nH]c(=O)[nH]c2=O)cc1`?
STAT3 inh: inactive; TRAIL sens C8: inactive; Platelet DG rel: 72; PPC-1+TRAIL kill: inactive; STAT1 inh: inactive

What do the screens show for `COc1ccc(Oc2c(Cl)cnn(-c3ccc(F)cc3)c2=O)cc1`?
STAT3 inh: inactive; TRAIL sens C8: 87; Platelet DG rel: inactive; PPC-1+TRAIL kill: inactive; STAT1 inh: inactive

How did CC1CC(C)CN(S(=O)(=O)c2ccc3oc(=O)ccc3c2)C1 (centres undefined) do in these assays?
TRAIL sens C8: inactive; Platelet DG rel: inactive

What do the screens show for `CC(=O)NC(C)(c1ccccc1)c1nc(-c2cc(F)cc(F)c2)cs1` (centres undefined)?
TRAIL sens C8: inactive

How did COC(=O)C(C(=O)OC)c1cc2c(cc1CNS(=O)(=O)c1ccc(C)cc1)OCO2 do in these assays?
TRAIL sens C8: inactive

Results for CC(C)(C)S(=O)N1Cc2cc(C(=O)NCC(F)(F)F)nc(-c3cccc(-c4cccc(F)c4)c3)c2[C@H]1CCO (some centres undefined) ?
TRAIL sens C8: inactive

What do the screens show for `Cc1nc(N2CCC(C)CC2)c2oc3ccccc3c2n1`?
STAT3 inh: inactive; TRAIL sens C8: inactive; Platelet DG rel: 60; PPC-1+TRAIL kill: inactive; STAT1 inh: inactive

What do the screens show for `Cc1ccc(-c2cc3cccc[n+]3cc2-c2ccc(C)cc2)cc1`?
STAT3 inh: 61; TRAIL sens C8: inactive; Platelet DG rel: inactive; PPC-1+TRAIL kill: inactive; STAT1 inh: 36

How did CS(=O)(=O)c1ccc(Sc2nc3ccccc3[nH]2)c([N+](=O)[O-])c1 do in these assays?
STAT3 inh: inactive; TRAIL sens C8: inactive; Platelet DG rel: inactive; PPC-1+TRAIL kill: inactive; STAT1 inh: inactive

Results for Cc1ccc(S(=O)(=O)N2C3CCCCC3O[C@H]2CC(=O)c2cccc3ccccc23)cc1 (some centres undefined) ?
TRAIL sens C8: inactive

What do the screens show for `COc1ccc(Nc2cccc3ccccc23)cc1`?
TRAIL sens C8: 56; Platelet DG rel: inactive

What do the screens show for `O=C(Nc1ccc(-c2cn3ccccc3n2)cc1)c1cccs1`?
STAT3 inh: inactive; TRAIL sens C8: 52; Platelet DG rel: inactive; PPC-1+TRAIL kill: inactive; STAT1 inh: inactive

How did CCC(=O)Nc1ccc(C(=O)N/N=C/c2ccccc2[N+](=O)[O-])cc1 do in these assays?
STAT3 inh: inactive; TRAIL sens C8: inactive; Platelet DG rel: inactive; PPC-1+TRAIL kill: inactive; STAT1 inh: inactive

Results for c1ccc(-c2ccc3ncccc3n2)cc1 ?
TRAIL sens C8: inactive

Results for Clc1ccc(Cn2ncc3c(N4CCN(c5ccccc5)CC4)ncnc32)cc1 ?
TRAIL sens C8: 74

Results for COc1cc2c(cc1OC)-c1cc(NC3CCCCCCC3)nc(=O)n1CC2 ?
STAT3 inh: inactive; TRAIL sens C8: inactive; Platelet DG rel: 135; PPC-1+TRAIL kill: inactive; STAT1 inh: inactive

Results for O=c1[nH][nH]c2c1C(c1ccc(Cl)c(Cl)c1)OC(CCc1ccccc1)C2 (centres undefined) ?
TRAIL sens C8: inactive

Results for CC(OC(=O)c1ccc(S(C)(=O)=O)c([N+](=O)[O-])c1)C(=O)NC1C2CC3CC(C2)CC1C3 (centres undefined) ?
TRAIL sens C8: 73

How did COC(=O)c1cccc(NC(=O)/C=C/c2cccc([N+](=O)[O-])c2)c1 do in these assays?
STAT3 inh: inactive; TRAIL sens C8: inactive; Platelet DG rel: inactive; PPC-1+TRAIL kill: inactive; STAT1 inh: inactive

High-throughput results: PubChem, several laboratories
